Screening data as filed in PubChem.
Hits are enriched below; roughly 1.9% of the tested compounds scored in any of these assays.
Menin-MLL TR inh: inhibitors of human menin-MLL interaction, mutant MLL peptide | 270,000 compounds, 0.23% hits | Menin + Texas Red MLL mutant peptide, fluorescence polarization | Potency, µM (highest dose often 61.6 µM), hits mostly inhibitors | O00255; active = well fitted inhibition curve with a large enough effect in the polarisation, with a control signal flat, not every such curve was filed as active; inconclusive = small, poorly fitted or top-dose-only effect, or effect the other way, or a change in a side signal; inactive = no such curve, though single readings can be large or run the other way; the % refers to the polarisation
Epigenetic reg: regulators of epigenetic silencing causing reporter derepression in mouse cells | murine LDR cells, GFP reporter derepression, 30 h | Potency, µM (titrated, usually from 53.9 µM), most hits filed as activators | 280,000 compounds, 0.2% hits; active = well fitted activation curve with a large enough effect; inconclusive = small, poorly fitted or top-dose-only effect; note: nearly all actives have a fitted effect of over 60% in size
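Murine LDR cells carrying a silenced, genomically integrated CMV-driven GFP reporter were exposed to compound for 30 hours at 37 C. After PBS washes, GFP-positive cells (20–120 um objects) were counted by laser-scanning microplate cytometry.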
Menin MLL FP FL: menin-MLL binding inhibition, fluorescein peptide; Fluorescence polarization, fluorescein-MLL peptide displacement from menin; FP activity change, % at 61.4 µM; 290,000 tested, under 10 active; AID 1766; active = well fitted curve in the direction sought with a large enough effect in the polarisation, not every such curve was filed as active; inconclusive = small, poorly fitted or top-dose-only effect, or effect the other way, or a change in a side signal; inactive = no such curve, though single readings can be large or run the other way; the % refers to the polarisation
CXXC DNA block: MLL CXXC-DNA interaction inhibition; Q03164; MLL-CXXC / FITC-HOXA9 DNA fluorescence polarization; Potency, µM (doses to about 115 µM), usual class: inhibitors; 290,000 compounds, 0.037% hits; AID 2662; active = well fitted inhibition curve with a large enough effect in the polarisation, with a control signal flat, not every such curve was filed as active; inconclusive = small, poorly fitted or top-dose-only effect, or effect the other way, or a change in a side signal; inactive = no such curve, though single readings can be large or run the other way; the % refers to the polarisation
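Purified MLL-CXXC (added from a 7 uM solution) was preincubated 5 min at ambient with pinned compounds in 50 mM Tris-HCl pH 7.5, 50 mM NaCl, 1 mM DTT, 0.05% BSA. Fluorescein-labeled HOX-A9 DNA (50 nM solution) followed, 30 min, then polarization read.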
PINK1 expr mod: changes PINK1 expression; PINK1 immunofluorescence, high-content cytometry, 24 h; Potency, µM (titrated, usually from 76.6 µM), actives largely listed as activators; 410,000 compounds, 0.2% hits; AID 624263; active = well fitted activation curve with a large enough effect; inconclusive = small, poorly fitted or top-dose-only effect; cell line not stated here; note: nearly all actives have a fitted effect of over 65% in size
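Stable cell line treated 24 h with compounds at 5 concentrations (CCCP controls), then fixed and immunostained for PINK1 plus nuclear and cell stains; PINK1 immunofluorescence quantified by laser-scanning microplate cytometry.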
ClpP mod: qHTS Assay for Activators of ClpP; ATP-dependent Clp protease proteolytic subunit (Bacillus subtilis (strain 168)), P80244; 340,000 compounds, 1.9% hits; AID 651965, 2013; purified B. subtilis ClpP, FRET peptide cleavage, 20 min; Potency, µM (doses to about 57.5 µM); active = well fitted falling curve with a large enough effect; inconclusive = small, poorly fitted or top-dose-only effect; inactive = no such curve, though single readings can be large or run the other way; note: the source files actives as falling curves though it sought activators and does not explain the sign; nearly all actives have a fitted effect of over 65% in size
Target sequence (P80244 whole entry, looked up): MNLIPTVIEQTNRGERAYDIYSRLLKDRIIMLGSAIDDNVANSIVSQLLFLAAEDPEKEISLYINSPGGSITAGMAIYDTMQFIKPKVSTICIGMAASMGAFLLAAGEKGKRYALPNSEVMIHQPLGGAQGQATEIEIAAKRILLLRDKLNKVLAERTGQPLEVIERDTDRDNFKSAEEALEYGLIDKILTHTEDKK
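Buffer: 100 mM Tris/HCl pH8, 100 mM KCl, 0.05% low protease BSA, 2.5% glycerol, 0.01% Tween-20. ClpP 10 microg/mL final; 20 min RT; delta FRET normalized to ADEP and DMSO controls.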
A number is an active result; i = inactive; ? = inconclusive; nt = not tested or not shown; [ ] = dose if it differs, or a comment.

SMILES	Menin-MLL TR inh	Epigenetic reg	Menin MLL FP FL	CXXC DNA block	PINK1 expr mod	ClpP mod
CCN1CCCC1CNC(=O)c1cc2c(C)nc3ccccc3c2o1 (configuration not stated)	i	i	i	i	i	25µM
CNC(=S)NNC(=O)Cc1ccc(O)cc1	i	i	nt	i	i	?
N#C/C(=C(/O)c1cccc(F)c1)c1nc2ccccc2s1	nt	i	i	i	39.8µM	i
COc1ccccc1CC(=O)Nc1ccc2nc(N3CCC(C)CC3)cc(C)c2c1	nt	i	nt	nt	i	i
COc1ccc(NC(=O)c2oc3ccccc3c2NC(=O)COc2ccc(F)cc2)c(OC)c1	nt	i	nt	nt	i	i
Cc1cc(-c2ccccc2)nc(N2CCC(C(=O)NCc3ccccc3Cl)CC2)n1	i	i	i	i	nt	nt
COc1cc(C(=O)NC2CC(C)(C)Cc3c2cnn3-c2ccccc2)cc(OC)c1OC (configuration not stated)	i	nt	i	i	i	nt
COc1ccc(CCC(=O)NNC(=O)c2cc(Cl)ccc2OC)cc1	i	nt	i	i	i	nt
O=C(Nc1ccc(Cl)cc1)Nc1nnc(CSCc2ccccc2)s1	i	i	i	i	?	18µM
CCOc1ccc(NC(=O)c2cccc(S(=O)(=O)NCc3cccnc3)c2)cc1	nt	nt	nt	nt	i	i
CS(=O)(=O)N1CCN(c2ccc(NC(=O)c3ccc(-c4ccc(Cl)cc4)o3)cc2)CC1	?	i	i	i	14.1µM	i
Cc1nc(C)n(CC(=O)NCC2Cc3cc(-c4ccsc4)cc(Cl)c3O2)n1 (configuration not stated)	nt	nt	nt	nt	i	nt
COCCn1nnnc1C(C(C)C)N(Cc1cccnc1)Cc1cc2cc(OC)ccc2[nH]c1=O (configuration not stated)	i	i	i	i	i	25µM
CCOC(=O)C1CCCN(C(=O)c2cnn(-c3ncc4c(n3)-c3ccccc3CC4)c2C)C1 (configuration not stated)	nt	nt	nt	nt	i	nt
CCOc1ccccc1C(=O)NCCN1CCC(n2c(=O)[nH]c3ccccc32)CC1	nt	nt	nt	nt	i	2.8µM
CCCCCCC[n+]1ccc(/C=C/c2c(C)[nH]c3ccccc23)c2ccccc21	nt	nt	nt	nt	nt	i
Cc1cc(C(=O)C(C)OC(=O)C2=NNC(=O)CC2)c(C)n1-c1ccc(OC(F)F)cc1 (configuration not stated)	nt	i	i	i	i	20µM
Cc1ccc(CNC(=O)c2ccc(N3CCC4(CC3)CC(c3ccccc3)=NO4)c(NC(=O)c3ccccc3)c2)cc1	nt	nt	nt	nt	i	?
CCCCOC(=O)CSCC(=O)N1N=C(c2cccs2)CC1c1ccc(F)cc1 (configuration not stated)	i	i	i	i	i	14µM
CCC1CN(CCNC(=O)c2cc(C(C)C)nn2C)Cc2cc(OC)ccc2O1 (configuration not stated)	nt	nt	nt	nt	i	nt
O=C(Nc1cc(Cl)ccc1-n1cncn1)c1ccc([N+](=O)[O-])s1	nt	nt	nt	i	5.01µM	i
Cc1cc(NCCCn2ccnc2)n2nc(-c3ccc(Cl)cc3)cc2n1	i	i	i	i	i	?
c1ccc2c(CCc3c[nH]c4ccccc34)ccnc2c1	nt	nt	nt	nt	i	i
COc1cccc2nc(-c3cccs3)nc(NN3C(=O)C=C(C)C3=O)c12	i	nt	i	nt	nt	nt
CCOC(=O)CN1C(=O)S/C(=C/c2ccc(N3CCCCC3)o2)C1=O	?	?	?	?	i	i
SMILES	Menin-MLL TR inh	Epigenetic reg	Menin MLL FP FL	CXXC DNA block	PINK1 expr mod	ClpP mod
CC1OC2(C)OC(=N)C1(C#N)C(C#N)(C#N)C2c1ccccc1 (configuration not stated)	i	i	i	i	i	25µM
CC(=O)Nc1c(Cl)c(Cl)c2c(c1Cl)Cc1cc(Cl)ccc1-2	nt	nt	nt	nt	i	i
COc1ccc(-c2nn(-c3ccccc3)cc2C(=O)NC(=S)N2CCOCC2)cc1OC	nt	nt	nt	nt	i	i
FC(F)(F)c1nc2nncn2c2c1CCCCC2	i	i	i	i	i	31.6µM
Cc1ccc(C(=O)Nn2c(N)c(S(=O)(=O)c3ccc(C)cc3)c3nc4ccccc4nc32)cc1	?	i	i	i	i	28µM
CCOC(=O)Cn1c(=NC(=O)c2nc3ccccc3s2)sc2cc(S(N)(=O)=O)ccc21	?	?	i	i	i	32µM
C[C@H](O)C(N)C(=O)O (some centres not stated)	i	nt	i	nt	nt	nt
O=C(Cn1cnc2ccccc2c1=O)c1ccc2ccccc2c1	i	i	i	i	?	32µM
